An excerpt weighted towards active compounds, which were near 6.8% of everything screened.
Pf Dd2 inh – P. falciparum Dd2 growth inhibitors, primary screen, SYBR Green fluorescence, single dose replicates | 2.3% of 94,000 active | activity change, % at 10 µM | 72 h; stronger effect = lower value; in the data active = activity change below about -80%; inconclusive = no clear call, values can overlap the other calls
T cruzi growth-1 – T. cruzi intracellular proliferation inhibitors, primary screen, cell-based, beta-gal Tulahuen parasites, NIH3T3 host, luminescence | T. cruzi beta-gal in NIH3T3, GalScreen luminescence, 90 h | inhibition, % at 8.34 µM | 5.9% of 77,000 active;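 active = mean inhibition above about 93%, with at least 55% of replicates each passing it, limit read from the data, passing the limit was not always enough; inconclusive = only one of those two conditions holds; inactive = neither condition holds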
C diff HTS – C. difficile growth inhibitors, primary screen, HTS; 0.25% of 86,000 active; growth activity, negative = inhibition, % at 16 µg/mL (by protocol); AID 1259249, 2017; Clostridium difficile clinical isolate growth, OD600, 24 h; stronger effect = lower value;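 active = mean growth activity at or below -80% and every replicate also at or below -80%; inconclusive = mean at or below -80% but some replicate above -80%; inactive = mean growth activity above -80%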;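 note: 0% = DMSO wells and -100% = levofloxacin 16 µg/mL wells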
T cruzi growth-2 – T. cruzi intracellular proliferation inhibitors, confirmation, cell-based, NIH3T3 host, beta-gal parasite, luminescence, cherry-pick; T. cruzi beta-gal in NIH3T3, GalScreen luminescence, 90 h; AID 651739, 2012; inhibition, % at 8.35 µM; 72% of 5,600 active; shares compounds with T cruzi growth-1;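 active = mean replicate inhibition above about 95% and at least 55% of replicates individually reaching it, limit read from the data; inconclusive = only one of the two criteria is met; inactive = neither criterion is met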
T cruzi growth-3 – inhibitors of intracellular T. cruzi replication, confirmation, NIH3T3 host cells, beta-gal parasites, cherry-pick, set 2 | inhibition, % at 2.09 µM | AID 651740, 2012 | shares compounds with T cruzi growth-1 | 21% of 5,600 active | T. cruzi beta-gal in NIH3T3, GalScreen luminescence, 90 h;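 active = mean inhibition above about 95%, with at least 55% of replicates also reaching it, limit read from the data; inconclusive = meets just one of the two conditions; inactive = meets neither condition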;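 note: plate controls were neutral control median for no effect and positive control median for full effect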
NIH3T3 tox – cytotoxicity in mouse NIH/3T3 fibroblasts, confirmation, cytotoxicity control for T. cruzi proliferation inhibitor project, cell-based, cherry-pick, single point; shares compounds with T cruzi growth-1; NIH/3T3 viability, CellTiter-Glo ATP luminescence, 90 h; cytotoxicity (signal decrease), % at 8.35 µM; 14% of 5,600 active; AID 651742, 2012;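 active = mean signal decrease across replicates above about 35% based on untreated-well scatter, with enough replicates individually passing, limit read from the data; inconclusive = no rule stated though some were filed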;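 note: 0% = median of neutral control wells and 100% = median of positive control wells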
3T3 cytotox 2 – NIH/3T3 fibroblast cytotoxicity, confirmation, cytotoxicity control, cell-based, cherry-pick, single point, set 2 | shares compounds with T cruzi growth-1 | NIH/3T3 viability, CellTiter-Glo ATP luminescence, 90 h | inhibition, % at 24.9 µM | 56% of 5,600 active;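 active = mean loss of cell viability signal at or above a set limit, and enough replicates individually reaching it; inconclusive = meets only the mean limit or only the replicate share; inactive = meets neither condition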;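 note: 0% = median of neutral control wells and 100% = median of positive control wells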
Numbers without * were called inactive; ? = inconclusive; / = no result given.

SMILES | Pf Dd2 inh | T cruzi growth-1 | C diff HTS | T cruzi growth-2 | T cruzi growth-3 | NIH3T3 tox | 3T3 cytotox 2
CCCNC(=O)N1[C@H](CO)[C@H](c2ccccc2)C12CN(C(=O)c1cccnc1)C2 | 30.4 | / | 31.0 | / | / | / | /
CC(C)C#Cc1ccc([C@@H]2[C@@H](CO)N(C(=O)C3CCC3)[C@H]2C#N)cc1 | -7.7 | 100.5* | -8.6 | 99.6* | 69.0 | 2.1 | 31.4*
CCC(=O)N(C)C[C@H]1Oc2cc(C#CCC3CCCC3)ccc2S(=O)(=O)N([C@H](C)CO)C[C@@H]1C | -35.5 | 75.4 | 11.9 | / | / | / | /
Cc1ccccc1S(=O)(=O)N(C)C[C@H]1OCc2ccccc2-c2c(n(C)c3ccccc23)C(=O)N([C@@H](C)CO)C[C@@H]1C | -85.1* | ? | / | 100.8* | 83.7 | 10.2 | ?
COC(=O)[C@H]1[C@H](CO)[C@H]2Cn3c(ccc(-c4cccc(C(=O)N(C)C)c4)c3=O)[C@H]2N1C | -11.6 | 38.8 | 3.4 | / | / | / | /
CO[C@H]1CN(C)C(=O)c2ccc(NC(=O)Nc3ccc(C(F)(F)F)cc3)cc2OC[C@H](C)NC[C@@H]1C | -25.3 | / | 6.7 | / | / | / | /
C[C@@H]1CCCCO[C@@H](CN(C)S(=O)(=O)c2ccc(F)cc2)[C@@H](C)CN([C@H](C)CO)C(=O)c2cc(NS(=O)(=O)c3ccc(F)cc3)ccc2O1 | -46.9 | 49.2 | -1.1 | / | / | / | /
C[C@@H]1CN([C@H](C)CO)C(=O)c2cc(/C=C/c3ccccc3)cnc2O[C@@H]1CN(C)Cc1ccc2c(c1)OCO2 | -59.1 | 86.0* | 18.4 | 108.5* | 67.0 | 21.0 | 102.1*
O=C(Nc1ccc(F)cc1)N1CCCCN2[C@H](CO)[C@@H](c3ccc(-c4ccncc4)cc3)[C@@H]2C1 | 26.1 | 17.4 | 15.8 | / | / | / | /
C[C@H](CO)N1C[C@H](C)[C@@H](CN(C)Cc2ccc(Oc3ccccc3)cc2)Oc2ccc(NC(=O)Nc3ccc4c(c3)OCO4)cc2C1=O | -25.2 | ? | 15.5 | 110.8* | -23.6 | 14.6 | -2.3
C[C@@H]1CN([C@@H](C)CO)S(=O)(=O)c2ccc(-c3cccc(F)c3)cc2O[C@@H]1CN(C)S(=O)(=O)c1ccc(F)cc1 | 1.1 | 119.8 | 7.3 | / | / | / | /
CN1c2ccc(-c3ccccc3F)cc2[C@@H]2[C@@H](CCN2S(=O)(=O)c2ccccc2)[C@H]1CO | 9.7 | 80.4 | -5.7 | / | / | / | /
C[C@H]1CN([C@@H](C)CO)S(=O)(=O)c2ccc(C#CCC3CCCC3)cc2O[C@H]1CN(C)C(=O)CN(C)C | -69.1 | 106.7 | 0.8 | / | / | / | /
C[C@H](CO)N1C[C@H](C)[C@@H](CN(C)S(C)(=O)=O)Oc2cc(C#Cc3ccccc3)ccc2S1(=O)=O | -71.6 | 82.0 | -13.7 | / | / | / | /
C[C@H](CO)N1C[C@H](C)[C@@H](CN(C)Cc2ccc(Cl)c(Cl)c2)Oc2ccc(NC(=O)Cc3cn(C)c4ccccc34)cc2CC1=O | -69.5 | 64.0 | 2.2 | / | / | / | /
Cc1ccccc1S(=O)(=O)N(C)C[C@H]1OCc2ccccc2-c2c(n(C)c3ccccc23)C(=O)N([C@H](C)CO)C[C@@H]1C | -64.2 | ? | / | 96.3* | 56.3 | -17.4 | 24.1*
C[C@H]1CCCCO[C@H](CN(C)C(=O)Nc2cccc3ccccc23)[C@@H](C)CN([C@@H](C)CO)C(=O)c2cc(NC(=O)Cc3ccccc3)ccc2O1 | -84.5* | 97.3* | -12.5 | 103.9* | 118.2* | 22.0 | 24.4*
COc1ccc2c3c([nH]c2c1)[C@@H](CO)N(C(=O)C1CCCC1)CC31CCN(C)CC1 | 30.0 | / | 1.0 | / | / | / | /
CC(C)C#Cc1ccc2c(c1)O[C@@H](CN(C)Cc1ccccn1)[C@H](C)CN([C@@H](C)CO)S2(=O)=O | -66.3 | ? | 26.6 | 107.7* | 50.5 | 55.4* | 94.5*
CC=Cc1ccc2n(c1=O)C[C@@H]1[C@@H](CO)[C@H](C(=O)NCC3CC3)[C@H]2N1Cc1cccnc1 (mixture of isomers) | 6.3 | 1.2 | 1.7 | / | / | / | /
C[C@@H]1CN([C@@H](C)CO)C(=O)c2cc(C#Cc3ccccc3F)cnc2O[C@@H]1CN(C)S(C)(=O)=O | -8.5 | 63.9 | / | / | / | / | /

Bioassay records (PubChem)
